Drawing on PubChem BioAssay (NCI), this text covers growth for 26 molecules.

Compounds without any hit were thinned out: in the full panel of roughly 83,000, 20% have a hit.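 Assay: single dose, 48 h. Readout: percent growth (0 = no net growth; negative = cell death). Active: <10.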 Activity calls are given as the source filed them.

In the assay the test system is MDA-MB-468 breast. Kind of assay: NCI-60 one-dose screen, 48 h (100 = growth as untreated, 0 = no growth, -100 = all killed). The note with it: 10 µM unless noted.
Regarding `CCCCCOC(=O)c1cccc(NC(=O)CN(CC)CC)c1`, the growth is 106% (inactive).

Turning to `COc1cc(C2=NN(C=O)C(c3cccc(Nc4ccnc5cc(Cl)ccc45)c3)C2)cc(OC)c1OC` (stereo unspecified), the growth is 59.2% (inactive).

Turning to `c1ccc2c(c1)oc1cc3sccc3nc12`, the growth was 102% (inactive).

In the case of `Cc1ccc(C2=NN(c3ccc(S(=O)(=O)NC(=O)NCc4ccccc4)cc3)C(c3ccc(N(C)C)cc3)C2)c(C)c1` (stereo unspecified), the growth was 49.4% (inactive).

`NC(N)=Nc1ccc(Oc2cccc(NC(N)=Nc3ccc(Cl)c(C(F)(F)F)c3)c2)cc1`: the growth is 10.1% (inactive).

With `CC1Cc2c(Cl)ncnc2N(C)c2ccccc21` (stereo unspecified), the growth is -31.5% (active).

As to `COc1cc(C2CC(C3C(=O)N(C)C(=O)N(C)C3=O)=NN2c2cc(Cl)cc(Cl)c2)cc(OC)c1OC` (stereo unspecified), the growth is 84.5% (inactive).

With `O=C(c1ccccc1)c1ccc(Cl)c([N+](=O)[O-])c1`, the growth is 77.7% (inactive).

With `CN1C(=O)N(C)C2(c3ccccc3)OC(=S)NC12c1ccccc1` (stereo unspecified), the growth was 112% (inactive).

With `COc1ccc(C2C=C(c3ccc(Cl)c(Cl)c3)N=C3SC(C)=CN32)cc1` (stereo unspecified), the growth was 88.6% (inactive).

Consider `O=C(CNc1cccnc1)Nc1ccc(C(=O)/C=C/c2ccc(Cl)cc2)cc1`, for which the growth was 91.9% (inactive).

Consider `Cc1[nH]c(-c2nc3ccccc3[nH]2)c(C)c1C(=O)NNc1ccc(Cl)cc1`, for which the growth is 84.8% (inactive).

In the case of `CCCCSCC(=O)c1ccccc1`, the growth was 113% (inactive).

Take `Cc1ccc(/C=N/NC(=O)CSc2nc3ccccc3c(=O)n2Cc2ccc(S(N)(=O)=O)cc2)cc1`: the growth is 81.2% (inactive).

Consider `COc1ccc2c(c1)cn1c3ccc(OC)cc3[nH]c(=O)c21`, for which the growth was -12% (active).

On to `O=C(/C=C/c1sc(Cl)nc1Cl)c1ccc(Br)cc1`, for which the growth was 63.2% (inactive).

For `CCCCn1c(Cc2ccc(OC)cc2)nc2cc(OC)c(OC)cc2c1=O`, the growth was 46.7% (inactive).

Consider `CC1=CC(=NC(=O)CBr)C=C/C1=N\S(=O)(=O)c1ccccc1`, for which the growth was 66% (inactive).

Take `CCOP(=O)(OCC)OC[C@]12CCC(C)(C)C=C1[C@H]1CC[C@@H]3[C@@]4(C)CC[C@H](OP(=O)(OCC)OCC)C(C)(C)[C@@H]4CC[C@@]3(C)[C@]1(C)CC2`: the growth is -16.8% (active).

Turning to `NC1CCC(Nc2nc(NCc3ccc(-c4ccco4)nc3)c3ncn(C4CCCC4)c3n2)CC1` (stereo unspecified), the growth is -54.3% (active).

With `Cn1/c(=N\N=C\c2ccccc2OCCO)sc2ccccc21`, the growth is 103% (inactive).

As to `CCn1c(Cc2ccccc2Nc2c(Cl)cccc2Cl)nnc1SCC(=O)NN1C(=O)/C(=C/c2cc(OC)c(O)c(OC)c2)SC1=S`, the growth was -2.96% (active).

For the molecule `COc1cc(C)cc(-c2c(-c3cc(N4CC(O)C4)nc(-c4cccnc4)n3)cnn2C)c1`, the growth was 80.2% (inactive).

`CS(=O)(=O)Nc1ccc(Nc2c3ccccc3nc3cc([N+](=O)[O-])ccc23)cc1`: the growth is -43.3% (active).

In the case of `O=S(=O)(NCCCNc1nccc(-c2c(-c3ccc(O)cc3)nc3sccn23)n1)c1ccc(F)cc1`, the growth is -19.2% (active).

For the molecule `CC[C@H](C)[C@H](NC(=O)[C@@H](N)CCC(N)=O)C(=O)N[C@@H](Cc1ccc(O)cc1)C(=O)N[C@@H](CCCCN)C(=O)N[C@@H](CCCCN)C(=O)N[C@@H](Cc1ccc(O)cc1)C(=O)N[C@@H](CCCNC(=N)N)C(=O)N[C@H](C(=O)N[C@@H](Cc1c[nH]c2ccccc12)C(=O)N[C@@H](Cc1ccc(O)cc1)C(=O)N[C@@H](CCCNC(=N)N)C(=O)N[C@@H](CCCCN)C(=O)N[C@@H](C)C(=O)N[C@@H](Cc1c[nH]c2ccccc12)C(=O)N[C@@H](CCCCN)C(=O)N[C@H](C(=O)N[C@@H](CC(C)C)C(=O)NCC(=O)N[C@@H](CCCCN)C(=O)N[C@H](C(N)=O)C(C)C)C(C)C)[C@@H](C)O`, the growth was 44.6% (inactive).
